According to PubChem BioAssay (NCI):
This is part of a sample that, as a whole, favours compounds with a hit. Of some 79,000 tested, about 15% had one in any assay. The source made the active and inactive calls. Cut-off read from the data, not from the text of the source: active = growth inhibition above about 70%; inactive = the rest.

What was measured:
[1] = NCI Yeast Anticancer Drug Screen. Data for the rad52 strain (AID 147);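 note: 0% = growth of vehicle-treated control cultures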; conditions: S. cerevisiae rad52 mutant growth inhibition, stronger effect = higher value
Procedure, shortened: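 Yeast strain carrying a DNA damage repair alteration was exposed to test compounds. Growth inhibition was measured relative to vehicle-treated controls.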

[2] = NCI Yeast Anticancer Drug Screen. Data for the wt1 strain (AID 149);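 note: 0% = growth of vehicle-treated wt1 cultures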; conditions: S. cerevisiae wt1 strain (SPY 50644) growth inhibition, stronger effect = higher value
Procedure, shortened: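 Readout: yeast growth inhibition, normalised to vehicle controls, in the wt1 strain exposed to test compounds.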

[3] = NCI Yeast Anticancer Drug Screen. Data for the rad50EPP+ strain (AID 151);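 note: 0% = growth of vehicle-treated control cultures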; conditions: S. cerevisiae rad50 mutant strain, stronger effect = higher value
Procedure, shortened: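 Yeast strain carrying rad50 alteration (rad50EPP+) exposed to compounds; growth inhibition measured relative to vehicle-treated controls.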

[4] = NCI Yeast Anticancer Drug Screen. Data for the mgt1 strain (AID 153); conditions: S. cerevisiae mgt1 mutant growth inhibition, stronger effect = higher value
Procedure, shortened: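 Yeast mgt1 strain (DNA repair/cell-cycle alteration panel) exposed to compounds; growth inhibition measured relative to vehicle-treated controls.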

[5] = NCI Yeast Anticancer Drug Screen. Data for the rad50 strain (AID 155);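 note: 0% = growth of vehicle-only cultures of the same strain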; conditions: S. cerevisiae rad50 strain growth inhibition, stronger effect = higher value
Procedure, shortened: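 Compounds were tested on a yeast strain with an engineered DNA damage repair alteration; the reported value is growth inhibition normalised to vehicle treatment.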

[6] = NCI Yeast Anticancer Drug Screen. Data for the mec2-1 strain (AID 157); conditions: S. cerevisiae mec2-1 strain, stronger effect = higher value
Procedure, shortened: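 mec2-1 yeast strain, carrying an alteration in DNA damage repair or cell cycle control, was exposed to compounds; growth inhibition was measured relative to vehicle-treated controls.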

[7] = NCI Yeast Anticancer Drug Screen. Data for the rad14 strain (AID 159);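 note: 0% = growth of vehicle-treated control cultures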; conditions: S. cerevisiae rad14 strain growth inhibition, stronger effect = higher value
Procedure, shortened: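 Compound-treated yeast with a defined DNA-repair lesion; growth inhibition normalised to vehicle-treated cultures.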

[8] = NCI Yeast Anticancer Drug Screen. Data for the sgs1 mgt1 strain (AID 161);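 note: 0% = growth of cultures given vehicle only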; conditions: S. cerevisiae sgs1 mgt1 strain, stronger effect = higher value
Procedure, shortened: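 Yeast cells carrying a defined DNA-repair defect were exposed to test compounds. Growth inhibition was measured relative to vehicle-treated controls.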

[9] = NCI Yeast Anticancer Drug Screen. Data for the CLN2oe strain (AID 163);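 note: 0% = growth of vehicle-only control cultures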; conditions: S. cerevisiae CLN2oe strain, stronger effect = higher value
Procedure, shortened: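 Yeast cells carrying a defined cell-cycle control alteration were exposed to test compounds. Growth inhibition was scored against vehicle-treated control cultures.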

[10] = NCI Yeast Anticancer Drug Screen. Data for the cln2 rad14 strain (AID 165);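 note: 0% = growth equal to vehicle treated cultures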; conditions: S. cerevisiae cln2 rad14 strain, stronger effect = higher value
Procedure, shortened: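 Yeast carrying cln2 and rad14 alterations (cell cycle control and DNA damage repair) were exposed to compounds. Growth inhibition was measured against vehicle-treated controls.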

[11] = NCI Yeast Anticancer Drug Screen. Data for the wt2 strain (AID 169);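 note: 0% = growth of vehicle-treated yeast cultures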; conditions: S. cerevisiae wt2 strain growth inhibition, stronger effect = higher value
Procedure, shortened: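 Yeast cells were exposed to test compounds, and growth inhibition was measured relative to vehicle-treated controls.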

[12] = NCI Yeast Anticancer Drug Screen. Data for the mlh1 strain (AID 171);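 note: 0% = growth of vehicle-treated control cultures of the same strain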; conditions: S. cerevisiae mlh1 strain growth inhibition, stronger effect = higher value
Procedure, shortened: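 Yeast carrying a defined genetic alteration in DNA damage repair or cell cycle control were exposed to test compounds. Growth inhibition was measured relative to vehicle-treated controls.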

[13] = NCI Yeast Anticancer Drug Screen. Data for the mlh1 rad18 strain (AID 175); conditions: S. cerevisiae mlh1 rad18 strain growth inhibition, stronger effect = higher value
Procedure, shortened: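 Growth inhibition of the yeast strain was measured after compound exposure and expressed relative to vehicle-treated controls. The strain carries defined defects in DNA damage repair.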

[14] = NCI Yeast Anticancer Drug Screen. Data for the rad18 strain (AID 177); conditions: S. cerevisiae rad18 mutant growth inhibition, stronger effect = higher value
Procedure, shortened: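 Yeast carrying a defined DNA damage repair alteration were exposed to compounds. Growth inhibition was expressed relative to vehicle-treated controls.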

[15] = NCI Yeast Anticancer Drug Screen. Data for the bub3 strain (AID 167); conditions: S. cerevisiae bub3 mutant strain, stronger effect = higher value
Procedure, shortened: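 Growth of a checkpoint-deficient yeast mutant is measured after compound exposure. Values represent inhibition relative to vehicle.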

[16] = NCI Yeast Anticancer Drug Screen. Data for the sgs1 strain (AID 173);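 note: 0% = growth of vehicle-only control cultures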; conditions: S. cerevisiae sgs1 mutant, stronger effect = higher value
Procedure, shortened: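 Yeast mutant strains carrying defined defects in DNA damage repair or cell cycle control were exposed to test compounds. Growth inhibition was scored against vehicle-treated controls.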

[17] = at 5.0 µM (retest, dose inferred, filed as 0.5)
[18] = at 50.0 µM (retest, dose inferred, filed as 5.0)

Measured: growth inhibition

O=C(/C=C/c1ccsc1)c1cccs1
active: [1]; at 100.0 µM 82% | [3]; at 100.0 µM 95% | [4]; at 100.0 µM 92% | [5]; at 100.0 µM 92% | [6]; at 100.0 µM 98% | [7]; at 100.0 µM 87% | [9]; at 100.0 µM 84% | [11]; at 100.0 µM 85% | [12]; at 100.0 µM 96% | [14]; at 100.0 µM 84%
inactive: [1]; at 1.2 µM -16% | [1]; at 3.7 µM -18% | [1]; at 11.0 µM -9% | [1]; at 33.0 µM -12% | [2]; at 1.2 µM -33% | [2]; at 3.7 µM -41% | [2]; at 11.0 µM -35% | [2]; at 33.0 µM -35% | [2]; at 100.0 µM 17% | [3]; at 1.2 µM 5% | [3]; at 3.7 µM 11% | [3]; at 11.0 µM 21% | [3]; at 33.0 µM 54% | [4]; at 1.2 µM 3% | [4]; at 3.7 µM -2% | [4]; at 11.0 µM -4% | [4]; at 33.0 µM 10% | [5]; at 1.2 µM 21% | [5]; at 3.7 µM 19% | [5]; [17] -15% | [5]; at 11.0 µM 22% | [5]; at 33.0 µM 27% | [5]; [18] 11% | [5]; at 50.0 µM 46.6% | [6]; at 1.2 µM -3% | [6]; at 3.7 µM -7% | [6]; [17] 4% | [6]; at 11.0 µM -2% | [6]; at 33.0 µM 8% | [6]; [18] 11% | [6]; at 50.0 µM 19.9% | [7]; at 1.2 µM 3% | [7]; at 3.7 µM 0% | [7]; at 11.0 µM -8% | [7]; at 33.0 µM 9% | [8]; [17] -1% | [8]; [18] 33% | [8]; at 50.0 µM 66.6% | [9]; at 1.2 µM 4% | [9]; at 3.7 µM 14% | [9]; at 11.0 µM 3% | [9]; at 33.0 µM 5% | [10]; [17] 37% | [10]; [18] 42% | [10]; at 50.0 µM 4.55% | [11]; at 1.2 µM -24% | [11]; at 3.7 µM -36% | [11]; at 11.0 µM -31% | [11]; at 33.0 µM -29% | [12]; at 1.2 µM 6% | [12]; at 3.7 µM 3% | [12]; at 11.0 µM -8% | [12]; at 33.0 µM 25% | [13]; [17] -9% | [13]; [18] 69% | [13]; at 50.0 µM 44.6% | [14]; at 1.2 µM -3% | [14]; at 3.7 µM -5% | [14]; at 11.0 µM -12% | [14]; at 33.0 µM -6%

CCCCCCCCNCCCCCCCC
inactive: [1]; at 1.2 µM 4% | [1]; at 3.7 µM 18% | [2]; at 1.2 µM 0% | [2]; at 3.7 µM 2% | [2]; at 11.0 µM 29% | [3]; at 1.2 µM 1% | [3]; at 3.7 µM -1% | [3]; at 11.0 µM 24% | [4]; at 1.2 µM 12% | [4]; at 3.7 µM 29% | [5]; at 1.2 µM 6% | [5]; at 3.7 µM 3% | [5]; [17] 67% | [6]; at 1.2 µM 2% | [6]; at 3.7 µM 13% | [6]; [17] 9% | [7]; at 1.2 µM 50% | [9]; at 1.2 µM 13% | [9]; at 3.7 µM 21% | [9]; at 11.0 µM 60% | [15]; at 1.2 µM 33% | [15]; at 3.7 µM 49% | [11]; at 1.2 µM 0% | [11]; at 3.7 µM 17% | [12]; at 1.2 µM 6% | [12]; at 3.7 µM 20% | [16]; at 1.2 µM 11% | [16]; at 3.7 µM 30% | [14]; at 1.2 µM 14% | [14]; at 3.7 µM 38%
active: [1]; at 11.0 µM 76% | [1]; at 33.0 µM 99% | [1]; at 100.0 µM 99% | [2]; at 33.0 µM 96% | [2]; at 100.0 µM 99% | [3]; at 33.0 µM 92% | [3]; at 100.0 µM 99% | [4]; at 11.0 µM 97% | [4]; at 33.0 µM 100% | [4]; at 100.0 µM 100% | [5]; at 11.0 µM 96% | [5]; at 33.0 µM 98% | [5]; [18] 99% | [5]; at 50.0 µM 99.5% | [5]; at 100.0 µM 98% | [6]; at 11.0 µM 77% | [6]; at 33.0 µM 98% | [6]; [18] 100% | [6]; at 50.0 µM 99.7% | [6]; at 100.0 µM 98% | [7]; at 3.7 µM 82% | [7]; at 11.0 µM 97% | [7]; at 33.0 µM 98% | [7]; at 100.0 µM 98% | [8]; [17] 82% | [8]; [18] 100% | [8]; at 50.0 µM 99.5% | [9]; at 33.0 µM 97% | [9]; at 100.0 µM 97% | [15]; [17] 74% | [15]; at 11.0 µM 95% | [15]; at 33.0 µM 98% | [15]; [18] 99% | [15]; at 50.0 µM 99.5% | [15]; at 100.0 µM 99% | [11]; at 11.0 µM 76% | [11]; at 33.0 µM 99% | [11]; at 100.0 µM 99% | [12]; at 11.0 µM 96% | [12]; at 33.0 µM 99% | [12]; at 100.0 µM 100% | [16]; at 11.0 µM 94% | [16]; at 33.0 µM 97% | [16]; at 100.0 µM 97% | [13]; [17] 80% | [13]; [18] 99% | [13]; at 50.0 µM 99.3% | [14]; at 11.0 µM 91% | [14]; at 33.0 µM 99% | [14]; at 100.0 µM 95%

O=C(CCCN1CCC(Nc2ccc(F)cc2)(c2nnnn2C2CCCCC2)CC1)c1ccc(F)cc1
active: [1]; at 100.0 µM 98% | [2]; at 100.0 µM 89% | [4]; at 100.0 µM 98% | [5]; at 100.0 µM 97% | [6]; at 100.0 µM 99% | [9]; at 100.0 µM 99% | [15]; [18] 80% | [15]; at 100.0 µM 99% | [11]; at 100.0 µM 99%
inactive: [1]; at 1.2 µM 14% | [1]; at 3.7 µM 2% | [1]; at 11.0 µM 19% | [1]; at 33.0 µM 24% | [2]; at 1.2 µM -81% | [2]; at 3.7 µM -5% | [2]; at 11.0 µM -11% | [2]; at 33.0 µM -11% | [3]; at 1.2 µM 0% | [3]; at 3.7 µM 0% | [3]; at 11.0 µM 1% | [3]; at 33.0 µM 4% | [3]; at 100.0 µM 25% | [4]; at 1.2 µM -2% | [4]; at 3.7 µM -3% | [4]; at 11.0 µM -6% | [4]; at 33.0 µM 2% | [5]; at 1.2 µM -5% | [5]; at 3.7 µM -7% | [5]; [17] 1% | [5]; at 11.0 µM -9% | [5]; at 33.0 µM -5% | [5]; [18] 37% | [5]; at 50.0 µM 11.7% | [6]; at 1.2 µM -7% | [6]; at 3.7 µM -8% | [6]; [17] 3% | [6]; at 11.0 µM -17% | [6]; at 33.0 µM -5% | [6]; [18] 12% | [6]; at 50.0 µM 27.1% | [8]; [17] -4% | [8]; [18] 31% | [8]; at 50.0 µM 50.3% | [9]; at 1.2 µM -8% | [9]; at 3.7 µM -10% | [9]; at 11.0 µM -7% | [9]; at 33.0 µM 31% | [10]; [17] 65% | [10]; [18] 50% | [10]; at 50.0 µM 35.7% | [15]; at 1.2 µM -2% | [15]; at 3.7 µM -4% | [15]; [17] -13% | [15]; at 11.0 µM -6% | [15]; at 33.0 µM 22% | [15]; at 50.0 µM 32.9% | [11]; at 1.2 µM -6% | [11]; at 3.7 µM -6% | [11]; at 11.0 µM -9% | [11]; at 33.0 µM -1%
